VP16 counter = VP16 counterscreen qHTS for inhibitors of ROR gamma transcriptional activity; Drosophila S2 Gal4-VP16 UAS-luciferase, luminescence, 20 h; Potency, µM (series often up to 53.6 µM), for the others: at the highest dose activity, negative = inhibition, usual class: inhibitors; actives 3.5% (n = 310,000); AID 2546, 2010;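 further: Gal4-VP16 expression switched on by copper sulfate through the metallothionein promoter; nearly all actives have a fitted effect of over 50% in size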
Sfp inh = qHTS Assay for Inhibitors of Bacillus subtilis Sfp phosphopantetheinyl transferase (PPTase). actives 3.5% (n = 310,000). AID 1490, 2009. Biochemical Sfp PPTase activity, qHTS. Potency, µM, without a hit: largest response in the series, negative = inhibition, usual class: inhibitors. 4'-phosphopantetheinyl transferase ffp (Bacillus subtilis), Q9F4F7;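 further: the enzyme is Sfp with the accession as filed and its product quenches rhodamine fluorescence; 0% = enzyme reaction without inhibitor and -100% = no enzyme wells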
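With Hepes-Na pH 7.6 buffer containing 10 mM MgCl2, Sfp (15 nM) modified BHQ-2-YbbR (12.5 uM) using rhodamine-CoA (5 uM). Two reads 30 minutes apart at 525/598 nm yielded each well's rate.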
PLK1 PBD block = qHTS for Inhibitors of PLK1-PDB (polo-like kinase 1 - polo-box domain): Primary Screen | actives 2.8% (n = 360,000) | Plk1 PBD binding of FITC phosphopeptide, fluorescence polarization | Potency, µM, inactives show max response, negative = inhibition, actives largely listed as inhibitors | Serine/threonine-protein kinase PLK1 (Homo sapiens), P53350; further: series mostly up to about 57 µM; nearly all actives have a fitted effect of over 65% in size
ALDH1A1 inh = qHTS Assay for Inhibitors of Aldehyde Dehydrogenase 1 (ALDH1A1); Purified ALDH1A1, NADH fluorescence, propionaldehyde substrate; Aldehyde dehydrogenase 1A1 (Homo sapiens), P00352; Potency, µM (highest dose often 75.3 µM), for the others: top-dose activity, negative = inhibition, hits mostly inhibitors; actives 7.3% (n = 220,000); AID 1030, 2008; active means well fitted inhibition curve with a large enough effect, not every such curve was filed as active; inconclusive means small, poorly fitted or top-dose-only effect, or another doubt; inactive means no such curve, though single readings can be large or run the other way;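 further: plate controls were no enzyme wells and a reference inhibitor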
RORg inh = qHTS for inhibitors of ROR gamma transcriptional activity; Drosophila S2 Gal4-RORgamma UAS-luciferase reporter, 20 h; Nuclear receptor ROR-gamma (Mus musculus), P51450; actives 5.4% (n = 310,000); Potency, µM (series often up to 53.6 µM), for inactives: at the top dose activity change, negative = inhibition, most hits filed as inhibitors; AID 2551, 2010; further: nearly all actives have a fitted effect of over 60% in size
Target sequence (P51450 whole entry, looked up, the tested form may be a part): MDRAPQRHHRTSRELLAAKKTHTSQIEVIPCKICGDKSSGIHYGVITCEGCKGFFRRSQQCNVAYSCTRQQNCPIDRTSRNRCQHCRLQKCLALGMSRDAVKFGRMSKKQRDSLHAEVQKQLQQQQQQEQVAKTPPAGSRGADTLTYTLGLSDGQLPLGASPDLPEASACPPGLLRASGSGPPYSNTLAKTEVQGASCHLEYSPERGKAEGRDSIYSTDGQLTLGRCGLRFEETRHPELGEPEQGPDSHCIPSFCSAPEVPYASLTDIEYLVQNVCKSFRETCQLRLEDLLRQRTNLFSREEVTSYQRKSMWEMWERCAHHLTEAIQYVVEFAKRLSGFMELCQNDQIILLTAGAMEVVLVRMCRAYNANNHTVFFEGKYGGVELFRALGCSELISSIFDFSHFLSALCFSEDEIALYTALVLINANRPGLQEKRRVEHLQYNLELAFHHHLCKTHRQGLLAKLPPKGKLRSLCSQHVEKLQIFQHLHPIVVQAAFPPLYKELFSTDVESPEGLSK
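Read-out: Photinus luciferase luminescence; inhibitors lower reporter signal. Insect Schneider cells with Gal4-ROR gamma fusion under metallothionein promoter, UAS reporter; 700 uM final copper sulfate induction, 20 hr, ambient temperature.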
Starred values were filed as active, the others as inactive; ? = inconclusive; . = no result shown; [ ] = remark or other dose. Compounds with a hit are over-represented: about 12% of the library has one in this group of screens. Unless noted, the call rests on the fitted dose curve; in most records, active means well fitted curve in the direction sought with a large enough effect; inconclusive means small, poorly fitted or top-dose-only effect, or another doubt; inactive means no such curve, though single readings can be large; an effect the other way counts as inactive or inconclusive. Unless noted, on the % scale 0 is the no-effect control and ±100 the full control effect; potency means the concentration at half of the fitted maximal effect.

SMILES | VP16 counter | Sfp inh | PLK1 PBD block | ALDH1A1 inh | RORg inh
CC(=O)Oc1ccc(C(=O)[C@H]2[C@H]3C(=O)N(c4ccc(C)cc4C)C(=O)[C@H]3[C@@H]3C=CC=NN32)cc1 | -3% | 50µM* | -17% | . | -32%
Cc1cccnc1C(NC(=O)C1CCN(CCCOc2ccc(F)cc2)CC1)c1ccccc1 (stereo not given) | . | . | -1% | . | .
CCN1CCN(CCCOc2ccc(Cl)cc2Br)CC1 | -8% | 10µM* | 0% | 13µM* | -4%
COc1ccc(CCNC(=S)NC(=O)c2cc(OC)c(OC)c(OC)c2)cc1OC | -3% | 22% | 1% | . | -40%
Cc1cc(C(=O)N/N=C/c2ccc([N+](=O)[O-])s2)c2ccccc2n1 | 3.5µM* | -1% | -14% | . | 5.6µM*
O=C(O)[C@H]1CCCC[C@@H]1C(=O)Nc1nc2ccccc2[nH]1 | . | . | . | -2%[13.5 µM] | .
CCNc1ccc(C(=O)OCC(=O)N(Cc2ccccc2)C(C)(C)C)cc1[N+](=O)[O-] | -2% | 2% | -3% | 3% | 7%
Cc1cc(S(=O)(=O)Nc2ccc(C(=O)NCCN3CCOCC3)cc2)ccc1F | . | . | -9% | . | .
N#C/C(=N/Nc1ccccc1[N+](=O)[O-])C(N)=S | -18% | ? | -11% | . | 5%
O=C(NCCCN1CCOCC1)c1ccc(-n2c(=O)c(=O)[nH]c3ccccc32)cc1 | . | . | . | 9% | .
S=C(NCc1ccco1)N1CCN(C(c2ccccc2)c2ccccc2)CC1 | ? | 3% | -12% | ? | 13µM*
Cc1ccc2nc(-c3ccc(NC(=O)CSCC(=O)O)cc3)sc2c1 | -26% | 0% | ? | . | 11µM*
COc1ccc(S(=O)(=O)N2CCCN(CC(=O)Nc3ccc(OC)c(Cl)c3)CC2)cc1 | -33% | -9% | -24% | 1.6µM* | ?
COc1ccccc1NS(=O)(=O)c1cccc(NC(=O)Nc2cccc(Cl)c2)c1 | ? | 22% | 8% | 1% | ?
NNc1nc2ccc(Cl)cc2s1 | ? | -22% | 1% | 35µM* | ?
Cc1csc2nc(CSc3nncn3-c3ccccc3)c(Br)n12 | 4% | 13% | -5% | -13% | 0%
N#C/C(Cn1c[n+](NC(=O)Nc2ccccc2)cn1)=N/O | 0% | ? | -5% | 32µM* | -13%
Cc1noc(C)c1-c1cc(N(C)Cc2ccco2)ncn1 | 22% | 56µM* | . | ? | -17%
CCCCCCCCN1C(=O)[C@H](CC(=O)N2CCN(C(=O)c3ccco3)CC2)C[C@@]2(C(=O)OC)CCCCC=C12 | . | . | -15% | . | .
COc1ccc(NC(=O)COc2ccc(C(=O)OCC(=O)N(C(C)C)C(C)C)cc2OC)cc1 | -7% | 24% | 24µM* | 4% | 7%
CCOC(=O)[C@]12CCCC=C1N(Cc1ccccc1)C(=O)[C@H](CC(=O)N1CCN(C(=O)C3CC3)CC1)C2 | . | . | -2% | . | .
COc1ccc(/C=N/NC(=O)c2ccc(NC(=O)c3cccc([N+](=O)[O-])c3)cc2)c(OC)c1 | ? | 8% | -9% | ? | -20%
O=C(CNc1ccccc1)N/N=C/c1ccc([N+](=O)[O-])cc1 | -6% | -23% | -14% | 3.5µM* | 38%
CC(=O)Nc1nc(NC(=O)C(Cl)(Cl)Cl)n(-c2ccccc2)n1 | 13µM* | 28% | 4% | -8% | 7.1µM*
C=CCn1c(SCc2c(C)noc2C)nc2ccccc2c1=O | 12% | -5% | -9% | -11% | ?
SMILES | VP16 counter | Sfp inh | PLK1 PBD block | ALDH1A1 inh | RORg inh
CCOc1ccc(Oc2c(/C=N/NC(=O)COc3ccccc3OC)c(C)nn2-c2ccccc2)cc1 | -7% | -12% | -3% | ? | ?
CC(NC(=O)CSc1nc(=O)cc(N)n1-c1ccccc1)c1ccccc1 (stereo not given) | -6% | 23% | -12% | -6% | 7%
CCOc1cc2c(cc1OCC)C(c1ccccc1OC)OC(=O)C2 (stereo not given) | ? | -12% | -2% | 11µM* | -16%
O=C(CCN1CCCCC1)NNC(=S)NC(=O)c1ccc(Br)cc1 | 8.9µM* | 14% | -11% | 28µM* | 2µM*
COc1ccc(CN(C)C[C@@H]2OCc3cnnn3CCCC(=O)N([C@@H](C)CO)C[C@H]2C)cc1 | . | . | -18% | . | .
O=C(O)c1ccccc1C(=O)N1N=C2/C(=C/c3cccc([N+](=O)[O-])c3)CCCC2C1c1cccc([N+](=O)[O-])c1 (stereo not given) | 15% | -16% | 67µM* | ? | 27%
COc1ccc(CNC(=S)Nc2ccccc2F)cc1 | 18µM* | -2% | -14% | . | ?
O=[N+]([O-])c1cc2c(cc1C=Nc1ccccc1)OCO2 | -7% | 6% | ? | ? | -20%
O=C(O)[C@H]1C(=CCO)O[C@H]2CC(=O)N12 | -7% | 8% | . | ? | -3%
COC(=O)c1sccc1Oc1ccc(F)cc1[N+](=O)[O-] | 19% | 7% | -7% | -1% | 35%
Cc1ccc(C(O)c2nc3ccccc3n2C(C)C)cc1 (stereo not given) | -9% | 18% | -14% | 5% | ?
O=C(NCCCN1CCOCC1)c1[nH]c(C(F)(F)F)nc1-c1ccccc1 | . | . | 1% | . | .
CCOC(=O)C1=C(c2ccccc2)N=c2s/c(=C\c3ccco3)c(=O)n2C1c1cccs1 (stereo not given) | -7% | 50µM* | -3% | ? | -37%
COc1ccc(Cc2nnc(NC(=O)Nc3ccc(C)cc3)s2)cc1OC | 5% | -4% | -17% | . | 0%
CCC(C)Sc1cc(-c2nc3ccccn3c2NC2CCCCC2)ccc1OC (stereo not given) | . | . | -7% | . | .
COc1ccc(-n2c(=S)[nH]c3sc4c(c3c2=O)CCN(C)C4)cc1 | -8% | ? | . | . | -2%
COc1ccc(-c2ccc(C(=O)NCc3ccc(N(C)C)cc3)c3occc23)c(C)c1 | . | . | -5% | . | .
O=C(NC1CCCCC1)C(c1ccc2ncccc2c1)N(Cc1ccccc1)C(=O)c1ccc2c(c1)OCCO2 (stereo not given) | -17% | -8% | -3% | ? | -4%
O=C(Nc1nnc([C@@H]2C[C@H](O)[C@@H](CO)O2)s1)c1ccc(Oc2ccccc2)cc1 | . | . | -4% | . | .
COc1ccc(NS(=O)(=O)c2cccc(NC(=O)c3ccc(S(=O)(=O)N4CCCCCC4)cc3)c2)cc1 | 3.2µM* | 41% | -11% | ? | -52%
O=C(N/N=C/c1cn(Cc2ccccc2)c2ccccc12)c1cccnc1 | 8.9µM* | -20% | -5% | 14µM* | 7.1µM*
C/C(=N\NC(=O)c1ccncc1)c1cc2ccccc2oc1=O | 13µM* | 23% | ? | 13% | 7.9µM*

Assay outcomes from PubChem BioAssay.
